# Screening data deposited in PubChem BioAssay by National Center for Advancing Translational Sciences (NCATS).
# BAZ2B block – BAZ2B (human) inhibition; Q9UIF8; AlphaScreen BAZ2B-H3K14Ac peptide displacement; Potency, µM (series often up to 114 µM), inactives show top-dose activity change, negative = inhibition, hits mostly inhibitors; hit rate 4.4% among 360,000; AID 504333; also: potency is read from the fitted curve at half-maximal effect; % is scaled to controls: 0 for no effect and ±100 for the full control effect; nearly all actives have a fitted effect of over 60% in size
#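 BAZ2B 50 nM plus b-H3(5-23)K14Ac 50 nM, PBS pH 7.4/0.01% Tween-20, 30 min RT; compound added (max 110 uM), 30 min RT; streptavidin donor/Ni-chelate acceptor beads 10 ug/mL final, 20 min dark; AlphaScreen read.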
# HP1b binding inh – HP1-beta chromodomain-methylated histone interaction inhibition; P83916; AlphaScreen HP1-beta / biotin-H3K9me3 peptide binding; Potency, µM (highest dose often 114 µM), without a hit: at the top dose activity change, negative = inhibition, actives largely listed as inhibitors; hit rate 0.56% among 390,000; also: potency is read from the fitted curve at half-maximal effect; nearly all actives have a fitted effect of over 70% in size
#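 Compound inhibition of the preformed complex between 50 nM HP1-beta and 50 nM biotinylated H3K9me3 peptide was read by AlphaScreen. Buffer was PBS pH 7.4 with 0.01% Tween-20. Incubations ran 30 min at room temperature, with 10 ug/mL donor/acceptor beads.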
# G9a block – blocks human histone lysine methyltransferase G9a | Potency, µM (doses to about 102 µM), for inactives: at the top dose activity, negative = inhibition, most hits filed as inhibitors | hit rate 8.8% among 350,000 | Q96KQ7 | G9a H3K9 monomethylation, AlphaScreen, 2 h; also: potency is read from the fitted curve at half-maximal effect; % is scaled to controls: 0 for no effect and ±100 for the full control effect; nearly all actives have a fitted effect of over 75% in size
#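 Methyltransferase reactions run at room temperature for 2 h (20 nM enzyme, 500 nM biotin-H3K9 peptide, 20 uM SAM) after a 15 min compound preincubation; product detected by AlphaScreen beads and anti-H3K9me1 antibody.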
# JMJD2A Tudor – blocks the human JMJD2A Tudor domain. O75164. AlphaScreen JMJD2A-Tudor / H3K4me3 peptide binding. Potency, µM (highest dose often 114 µM), inactives show top-dose activity change, negative = inhibition, most hits filed as inhibitors. hit rate 4.4% among 390,000. AID 504339; also: potency is read from the fitted curve at half-maximal effect; % is scaled to controls: 0 for no effect and ±100 for the full control effect; nearly all actives have a fitted effect of over 50% in size
# Six1-Eya2 blk – Six1/Eya2 interaction inhibition. Q15475+O00167. activity change, % (no concentration beside the values). AlphaScreen GST-Six1/His-Eya2 binding, biochemical; active compounds read low. AID 651725. hit rate 0.56% among 360,000; in the data active = activity change below about -65%; inconclusive = mostly about -30% to -63%; also: % is scaled to controls: 0 for no effect and ±100 for the full control effect
#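 Compounds are tested against tagged Six1 and Eya2 proteins bridged by glutathione donor and nickel acceptor beads; after a one-hour incubation at 37 °C without light, AlphaScreen emission is recorded.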
# CtBP-E1A inh – inhibitors of CtBP/E1A interaction. hit rate 0.49% among 340,000. activity change, % (no concentration beside the values). AlphaScreen GST-E1A/His-CtBP binding, 1536-well; active compounds read low; in the data active = activity change below about -65%; inconclusive = mostly about -30% to -63%; also: % is scaled to controls: 0 for no effect and ±100 for the full control effect
#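 Steps: dispense buffer (Tris pH 8.0, NaCl 300 mM, TCEP 1 mM, BSA, Tween 20); add 5X protein mix (GST-E1A, His-CtBP, 125 nM each); pin 23 nL compound; 2 h at 37 °C, dark; add 5X beads (50 ug/mL); 1 h; read.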
# Numbers without * were called inactive; ? = inconclusive; nt = not tested or not shown; [ ] = remark or other dose. A selection: hits, their analogues and other compounds. The true share with any hit is near 10%. Unless noted, calls follow the shape of the dose curve; as a rule, active = well fitted inhibition curve with a large enough effect; inconclusive = small, poorly fitted or top-dose-only effect; inactive = no such curve, though single readings can be large or run the other way.
SMILES,BAZ2B block,HP1b binding inh,G9a block,JMJD2A Tudor,Six1-Eya2 blk,CtBP-E1A inh
O=C(COc1ccc(Cl)cc1Br)N1CCN(c2ncccn2)CC1,7%,32%,-18%,-5%,22,4
CC(C)c1ccc(NC2=NCC(=O)N2Cc2cccs2)cc1,?,44%,?,-5%,-12,-4
COC(=O)c1ccc(NC2c3ncccc3C(=O)N2Cc2cccs2)cc1 (centres undefined),-3%,24%,?,-8%,5,-13
CC12CN3CC(c4ccccc4)(CN(C1)C3c1ccc(O)cc1)C2=O (centres undefined),-12%,8%,4%[59 µM],-13%,nt,nt
COc1ccc(N2C(=S)N(C(=O)c3ccccc3)C(=Nc3ccccc3)C2=Nc2ccccc2)cc1,nt,-53%,nt,?,-1,-3
CCCN(C(=O)Cc1nc(N)n[nH]1)C1(C(=O)Nc2ccccc2C)CCCCC1,45µM*,20%,5%[12.7 µM],?,-24,-30
Cc1cc(C)cc(NC(=O)c2cccc(C(=O)Nc3cc(C)cc(C)c3)c2)c1,-1%,-13%,2%[59 µM],-7%,nt,nt
COCc1c(C(=O)OC)nnn1-c1ccc(C(F)(F)F)cc1[N+](=O)[O-],-17%,-2%,11%[12.7 µM],?,0,5
O=C(c1cccc(C(F)(F)F)c1)N1CCN(C2CCCCC2)CC1,5%,-4%,-3%[59 µM],-11%,2,-2
CNc1ccc(Oc2nc([N+](=O)[O-])nn2C)cc1,-21%,31%,50µM*,-13%,-18,0
CCC(c1ccc(O)c(O)c1)C(CC)c1ccc(O)c(O)c1 (centres undefined),nt,?,nt,79µM*,-8,-10
CN1CCN(C(c2cccnc2)c2ccc3cccnc3c2O)CC1 (centres undefined),10µM*,?,?,?,-90*,-81*
Cc1ccc(C(OCC(O)CNCc2ccc(F)cc2)c2ccccc2)cc1 (centres undefined),40µM*,-34%,?,79µM*,-1,nt
O=c1c2ccccc2nnn1CSc1nnc(Nc2ccccc2)s1,-4%,24%,45µM*,1%,1,0
N/C(=N\NC(=O)Nc1ccc(Cl)cc1)c1ccccn1,16µM*,-1%,-28%,45µM*,?,-76*
COc1cccc(C(=O)Nc2cccc(C(=O)NC3=NN(c4c(Cl)cc(Cl)cc4Cl)C(=O)C3)c2)c1,2%,-7%,30%[59 µM],-21%,-71*,-80*
O=C(c1cc(C2CC2)on1)N1CCCC(N2CCN(c3cccc(C(F)(F)F)c3)CC2)C1 (centres undefined),-35%,8%[57 µM],79µM*,-26%,5,-7
O=S(=O)(c1ccc(=S)[nH]c1)N1CCCCC1,-3%,31%,0.79µM*,-3%,2,nt
Nc1cccc2c3c(oc12)CCCC3,-27%,21%,40µM*,-28%,-2,2
Cc1ccc2c(cnn2C(=O)CCC(=O)NCc2cccc(Br)c2)c1,8%,39%,nt,-8%,6,8
COc1ccccc1NC(=O)N(Cc1ccco1)Cc1cc2ccc(C)c(C)c2[nH]c1=O,nt,-10%,?,?,-20,-4
CN(C)CC#CCC(O)(c1ccccc1)C1CCCCC1 (centres undefined),-6%,34%,3%,-11%,-1,-7
COc1ccc(-c2csc(N3CCN(c4cc5c(cc4Cl)nc(-c4ccncc4)n5CCOCCO)CC3)n2)cc1,50µM*,21%,28µM*,-23%,17,nt
CC(C)(C)C(=O)NC(=S)N1CCc2ccccc21,?,-22%[57 µM],20µM*,-29%,3,nt
CCc1ccc(S(=O)(=O)c2nnn3c2nc(N(CC)Cc2ccccc2)c2cc(Cl)ccc23)cc1,12%,41%,8%[59 µM],3%,nt,nt
SMILES,BAZ2B block,HP1b binding inh,G9a block,JMJD2A Tudor,Six1-Eya2 blk,CtBP-E1A inh
COc1ccc(CCCc2nnc(SCC(=O)Nc3nccs3)n2C)cc1C,16%,36%,5%[12.7 µM],-10%,-11,-8
Cc1cccc(OC(C)C(=O)Nc2ccccc2C(=O)N2CCCCC2)c1 (centres undefined),-7%,16%[57 µM],35µM*,-13%,19,-1
c1nc(N2CCC(N3CCCC3)CC2)c2cc(-c3ccc4c(c3)OCO4)ccc2n1,nt,nt,nt,-13%,nt,nt
COc1cccc(-c2cncnc2Nc2ccccc2)c1,nt,nt,11%[0.501 µM],nt,nt,nt
O=C1c2cccc3cccc(c23)C(=O)N1OS(=O)(=O)c1ccccc1,7%,4%,27%[59 µM],-23%,-71*,-13
Cc1cccc(C(=O)Oc2csc(=S)n2C(=O)c2cccc(C)c2)c1,?,-30%,1.6µM*,?,-2,-6
COc1cc(/C=N/NC(=O)c2ccc(Cn3cc([N+](=O)[O-])cn3)o2)cc(Br)c1O,-28%,16%,8.9µM*,-11%[57.1 µM],-6,-9
Cc1c(Cl)cccc1NC(=S)/C(=C(\[O-])c1ccc(Cl)s1)[n+]1ccccc1,?,?,?,45µM*,-13,-10
Cc1cc(C)c2[nH]c(=O)c(C(c3nnnn3CC3CCCO3)N3CCC(C)CC3)cc2c1 (centres undefined),-33%,-6%,?,-31%,0,1
CC(Cc1c[nH]c2ccccc12)C(=O)NCc1ccco1 (centres undefined),50µM*,?,32µM*,?,-11,-7
O=C(c1cc2ccccc2oc1=O)N(Cc1cccc(Cl)c1)C1CCS(=O)(=O)C1 (centres undefined),0%,45%,5%[59 µM],-6%,nt,nt
CC(=O)OC1[C@H](Oc2c(O)c(C)c3c4c2[C@@H](C)CC[C@@H]4[C@@H](C)C[C@@H]3C=C(C)C)OC[C@@H](O)[C@@H]1O (some centres undefined),nt,-9%,nt,?,-4,0
CC(C)N(C(=O)CSc1ccc(S(=O)(=O)N2CCCCC2)cn1)c1ccccc1,-13%,61%,-3%[2.33 µM],-12%,4,1
NC1=NN=C(N2N=C(c3ccccc3)CC2(O)C(F)(F)F)n2ncnc2C1 (centres undefined),13%,29%,4%,-13%,?,-70*
CCCCOc1ccc(N(CC(=O)NCc2ccccc2)C(=O)c2csnn2)cc1,-6%,24%,1%,-3%,9,-4
CCOC(=O)[C@H]1[C@H]2COc3ccc(Br)cc3[C@@H]2N2C(=O)CN(Cc3ccco3)C(=O)[C@@]12C,50µM*,9%,7%[0.501 µM],?,-12,-6
Cc1cc(=O)n2nc(N3CCC(C(=O)NCC(C)c4ccccc4)CC3)sc2n1 (centres undefined),-9%,39%,32%,-2%,-1,-4
Nc1c2c(nc3ccc(Br)cc13)N(c1ccccc1)CC2,40µM*,50µM*,?,10µM*,-8,0
